The test system of this assay is Inhibin beta A chain (activin A). As to the kind of experiment: small molecules binding activin A – biochemical, small-molecule microarray, 635 nm fluorescence scan, primary screen (AID 1107).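 Further: mouse activin A protein probed at 4.33 µg/mL on printed slides; score merges bound-protein fluorescence near 667 nm with spot signal-to-noise.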 The conditions noted are these: INHBA, higher = more signal.
For the compound `O=C1OCC=C[C@H]2OC34C=CCN(c5ccc6ccccc6c5)C(=O)[C@H]3N(CCCO)C(=O)[C@@H]4[C@@H]12` (stereo partly specified), the composite z-score stood at 0.374. `[N-]=[N+]=NCc1ccccc1C[C@]1(C(=O)O)N=C(c2ccc(OCCCO)cc2)O[C@H]1c1ccccc1CN=[N+]=[N-]` gave a composite z-score of 0.458. As for `COCCOC(=O)N1C(=O)[C@@]2(c3cc(C#CCC(C(=O)OC)C(=O)OC)ccc31)[C@H](c1ccccc1OCCO)N1[C@H](c3ccccc3)[C@H](c3ccccc3)OC(=O)[C@H]1[C@@H]2C(N)=O`, the composite z-score was 0.0274. `COCC1=C2[C@@H](CCc3ccccc3)OB(O)C[C@@H]2[C@@H]2C(=O)N(Cc3ccccc3)C(=O)[C@@H]2C1` returned a composite z-score of 0.728. `CC(C)NC(=O)[C@@H]1c2ccccc2C(=O)N(Cc2ccccc2Cl)[C@H]1c1ccc(CO)cc1` registered a composite z-score of 0.365.

Compound `COc1cc2c(cc1OC)CN(C(=O)[C@@H]1[C@H]3C(=O)O[C@H](c4ccccc4)[C@H](c4ccccc4)N3[C@H](c3ccccc3OCCO)[C@@]13C(=O)Nc1ccc(C#CCNC(N)=O)cc13)CC2` displayed a composite z-score of 0.922.
